Test system: Pectobacterium parmentieri SCC3193
Assay: DuctApe activity index (growth/respiration on compound as sole nutrient source, blank-subtracted) (activity index (0-3)); higher = stronger utilization of the compound, active = 3 or more
Details: nutrient role (plate category): carbon
Method: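 Biolog Phenotype Microarray plates PM1, PM2A (carbon), PM3 (nitrogen) and PM4 (phosphorus/sulfur) inoculated with P. parmentieri SCC3193 in M9-C minimal salts medium with Biolog dye A, and read in the OmniLog for 46 h. Each well was tested in triplicate and the experiment was run twice. DuctApe computed a blank-subtracted activity index (AV, 0-3) from the mean curves; growth is positive at AV >= 3 and negative at AV <= 2.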

Compound | DuctApe activity index
NCCc1ccc(O)cc1 [Tyramine] | 0 (inactive)
O=C(O)CC(Br)C(=O)O (centres undefined) [Bromosuccinic acid] | 3 (active)
O=C(O)CCCO [g-Hydroxybutyric acid] | 0 (inactive)
NCC(O)c1ccc(O)cc1 (racemic) [D,L-Octopamine] | 0 (inactive)
N#C[C@H](O[C@@H]1O[C@H](CO[C@@H]2O[C@H](CO)[C@@H](O)[C@H](O)[C@H]2O)[C@@H](O)[C@H](O)[C@H]1O)c1ccccc1 [Amygdalin] | 0 (inactive)
NCCc1ccccc1 [Phenylethylamine] | 0 (inactive)

Same assay, conditions: nutrient role (plate category): nitrogen

Compound | DuctApe activity index
NCCc1ccccc1 [b-Phenylethylamine] | 0 (inactive)
NCCc1ccc(O)cc1 [Tyramine] | 0 (inactive)
CCN [Ethylamine] | 0 (inactive)
O=C1NC(=O)C(=O)C(=O)N1 [Alloxan] | 0 (inactive)
CN [Methylamine] | 0 (inactive)
O=[N+]([O-])O [Nitrate] | 0 (inactive)

Same assay, conditions: nutrient role (plate category): phosphate & sulphur

Compound | DuctApe activity index
CN(CC(=O)O)C(=N)NP(=O)(O)O [Phosphocreatine] | 2 (inactive)
OP(O)(=S)S [Dithiophosphate] | 1.5 (inactive)
CCSCCC(N)C(=O)O (racemic) [DL-Ethionine] | 0 (inactive)
OP(O)(O)=S [Thiophosphate] | 1.5 (inactive)
O=PO [Hypophosphite] | 0 (inactive)
CCOP(=O)(OCC)OCC [Triethyl Phosphate] | 0 (inactive)
NCCP(=O)(O)O [2-Aminoethyl Phosphonic acid] | 0 (inactive)

Reference: the supplement of paper PMC6518042
